In PubChem BioAssay (EPA / NIEHS):
Active and inactive are the calls of the source. Rule for the calls: active = hit-call score of the fitted dose curve at least 0.9, where 1 is the maximum; inactive = score below 0.9.

Columns and labels:
[1] = read-out: Matrix Metallopeptidase 1 (MMP1), MMP1 (gene 4312); assay: BSK_BE3C_MMP1: BioMAP Diversity Plus: BE3C Assay for Matrix Metallopeptidase 1 (MMP1) Biomarker Activity (AID 2283024); conditions: primary human bronchial epithelial cells; actives raise or lower the signal
In short: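 ELISA measurement of MMP-1 after 24 h compound exposure of primary human bronchial epithelial cells. Changes in either direction fitted relative to DMSO; parallel SRB staining checked overt cytotoxicity.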

[2] = BSK_3C_Vis: BioMAP Diversity Plus: 3C Assay for Morphology Visualization (AID 2283025); conditions: primary human endothelial cells (HUVEC);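 note: fitted both ways so gain or loss versus DMSO counts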;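 for AC50: light microscopy image of cell morphology used as background control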
In short: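 Light-microscopy visualization of HUVEC cultures at 24 h post-treatment, with DMSO as baseline for bidirectional fitting.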

[3] = read-out: Pselectin, SELP (gene 6403); assay: BSK_4H_Pselectin: BioMAP Diversity Plus: 4H Assay for Pselectin Biomarker Activity (AID 2283026); conditions: primary human endothelial cells (HUVEC); actives raise or lower the signal
In short: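 ELISA of surface P-selectin on HUVEC, 24 h after dosing, with parallel SRB staining (0.1% after 10% TCA fixation, 560 nm) for overt cytotoxicity. Activity fitted in both directions relative to DMSO.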

[4] = BSK_4H_SRB: Viability Assessment in the BioMAP Diversity Plus: 4H Assay (AID 2283027); conditions: primary human endothelial cells (HUVEC);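 note: cells exposed to compound for 24 h before staining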;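 for AC50: curves fitted both ways versus DMSO so AC50 may be loss or gain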
In short: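 HUVEC, 24 h post-dose; 10% TCA fix, 0.1% SRB stain, A560 nm. Total protein = overt cytotoxicity, parallel to biomarker read. Bidirectional fit vs DMSO baseline.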

[5] = BSK_BE3C_SRB: Viability Assessment in the BioMAP Diversity Plus: BE3C Assay (AID 2283028); conditions: primary human bronchial epithelial cells;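 for AC50: fitted both ways so AC50 may mark signal gain or loss versus DMSO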
In short: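 SRB total-protein staining (0.1%, after TCA fixation) of chemically dosed human bronchial epithelial primary cells at 24 h; DMSO serves as the negative control for bidirectional curve fitting.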

[6] = read-out: Thrombomodulin, THBD (gene 7056); assay: BSK_3C_Thrombomodulin: BioMAP Diversity Plus: 3C Assay for Thrombomodulin Biomarker Activity (AID 2283029); conditions: primary human endothelial cells (HUVEC); actives raise or lower the signal
In short: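 ELISA measurement of thrombomodulin on HUVEC surface 24 h after chemical dosing; activity fitted in both directions relative to DMSO vehicle.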

[7] = read-out: Urokinase-type plasminogen activator receptor (uPAR), PLAUR (gene 5329); assay: BSK_4H_uPAR: BioMAP Diversity Plus: 4H Assay for Urokinase-type plasminogen activator receptor (uPAR) Biomarker Activity (AID 2283030); conditions: primary human endothelial cells (HUVEC); actives raise or lower the signal
In short: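 Endpoint derived via bidirectional curve fitting against DMSO baseline; readout was ELISA detection of uPAR on umbilical vein endothelial cells at 24 h post-treatment, with SRB-stained parallel cultures assessing cytotoxicity.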

[8] = read-out: Vascular endothelial growth factor receptor 2 (Homo sapiens) (UniProt P35968); assay: BSK_4H_VEGFRII: BioMAP Diversity Plus: 4H Assay for Vascular endothelial growth factor receptor 2 (VEGFR2) Biomarker Activity (AID 2283031); conditions: primary human endothelial cells (HUVEC); actives raise or lower the signal;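 for AC50: cell-surface VEGFR2 protein level quantified by ELISA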
In short: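 In this multiplexed HUVEC system, biomarker ELISA was performed after 24 h chemical exposure. Parallel SRB staining (TCA fixation, 560 nm) tracked cytotoxicity; DMSO served as baseline.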

[9] = read-out: Vascular cell adhesion molecule 1 (VCAM1), VCAM1 (gene 7412); assay: BSK_4H_VCAM1: BioMAP Diversity Plus: 4H Assay for Vascular cell adhesion molecule 1 (VCAM1) Biomarker Activity (AID 2283033); conditions: primary human endothelial cells (HUVEC); actives raise or lower the signal
In short: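 VCAM-1 ELISA read 24 h after chemical dosing of HUVEC in the BioMAP 4H system, with gain or loss of signal fitted relative to DMSO. Parallel SRB staining (560 nm) checked overt cytotoxicity.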

[10] = read-out: Interferon-gamma inducible Protein 10 (IP10), CXCL10 (gene 3627); assay: BSK_BE3C_IP10: BioMAP Diversity Plus: BE3C Assay for Interferon-gamma inducible Protein 10 (IP10) Biomarker Activity (AID 2283034); conditions: primary human bronchial epithelial cells; actives raise or lower the signal
In short: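 IP-10 quantified by ELISA in human primary bronchial epithelial cell cultures at 24 hours post-dosing. Gain or loss of signal fitted relative to DMSO; parallel SRB staining assessed overt cytotoxicity.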

[11] = read-out: Monokine induced gamma interferon (MIG), CXCL9 (gene 4283); assay: BSK_BE3C_MIG: BioMAP Diversity Plus: BE3C Assay for Monokine induced gamma interferon (MIG) Biomarker Activity (AID 2283035); conditions: primary human bronchial epithelial cells; actives raise or lower the signal
In short: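 Dose cells (human primary bronchial epithelial), incubate 24 h, quantify MIG by ELISA, then fit concentration–response in both directions relative to DMSO control.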

[12] = read-out: Plasminogen activator inhibitor-1 (PAI1), SERPINE1 (gene 5054); assay: BSK_BE3C_PAI1: BioMAP Diversity Plus: BE3C Assay for Plasminogen activator inhibitor-1 (PAI1) Biomarker Activity (AID 2283037); conditions: primary human bronchial epithelial cells; actives raise or lower the signal
In short: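 PAI-1 was measured by ELISA in human primary bronchial epithelial cultures 24 h after chemical dosing, with cytotoxicity checked by SRB total-protein staining in parallel cultures. Activity was fitted in both directions relative to DMSO.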

[13] = read-out: urokinase plasminogen activator (uPA), PLAU (gene 5328); assay: BSK_BE3C_uPA: BioMAP Diversity Plus: BE3C Assay for urokinase plasminogen activator (uPA) Biomarker Activity (AID 2283038); conditions: primary human bronchial epithelial cells; actives raise or lower the signal
In short: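 Using confluent primary human lung bronchial epithelial cultures, we dosed chemicals, waited 24 h, then ran a uPA ELISA, fitting bidirectionally against DMSO.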

[14] = read-out: Urokinase-type plasminogen activator receptor (uPAR), PLAUR (gene 5329); assay: BSK_BE3C_uPAR: BioMAP Diversity Plus: BE3C Assay for Urokinase-type plasminogen activator receptor (uPAR) Biomarker Activity (AID 2283039); conditions: primary human bronchial epithelial cells; actives raise or lower the signal
In short: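 uPAR levels were measured by ELISA after 24 h compound treatment of primary human bronchial epithelial cells, fitted in both directions relative to DMSO. Parallel SRB staining served as the cytotoxicity read-out.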

[15] = read-out: Interleukin-6 (IL6), IL6 (gene 3569); assay: BSK_CASM3C_IL6: BioMAP Diversity Plus: CASM3C Assay for Interleukin-6 (IL6) Biomarker Activity for (AID 2283040); conditions: primary human coronary artery smooth muscle cells; actives raise or lower the signal
[16] = read-out: Tissue plasminogen activator (tPA), PLAT (gene 5327); assay: BSK_BE3C_tPA: BioMAP Diversity Plus: BE3C Assay for Tissue plasminogen activator (tPA) Biomarker Activity (AID 2283041); conditions: primary human bronchial epithelial cells; actives raise or lower the signal
In short: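 tPA measured by ELISA 24 h after dosing human primary bronchial epithelial cells (BE3C system). Changes in either direction were fitted against DMSO. Parallel cultures were stained with SRB to flag overt cytotoxicity.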

[17] = read-out: Interleukin-8 (IL8), CXCL8 (gene 3576); assay: BSK_CASM3C_IL8: BioMAP Diversity Plus: CASM3C Assay for Interleukin-8 (IL8) Biomarker Activity (AID 2283042); conditions: primary human coronary artery smooth muscle cells; actives raise or lower the signal;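 note: IL-8 protein level quantified by ELISA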
[18] = read-out: Human Leukocyte Antigen - DR isotype (HLADR), HLA-DRA (gene 3122); assay: BSK_CASM3C_HLADR: BioMAP Diversity Plus: CASM3C Assay for Human Leukocyte Antigen - DR isotype (HLADR) Biomarker Activity (AID 2283043); conditions: primary human coronary artery smooth muscle cells; actives raise or lower the signal;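 note: cell-surface HLA-DR protein level quantified by ELISA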
[19] = read-out: Human Leukocyte Antigen - DR isotype (HLADR), HLA-DRA (gene 3122); assay: BSK_BE3C_HLADR: BioMAP Diversity Plus: BE3C Assay for Human Leukocyte Antigen - DR isotype (HLADR) Biomarker Activity (AID 2283032); conditions: primary human bronchial epithelial cells; actives raise or lower the signal
In short: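 Cell-surface HLA-DR ELISA readout at 24 h after dosing in the BE3C primary human lung bronchial epithelial system; gain or loss of signal against DMSO, with parallel sulforhodamine B staining of total protein for overt cytotoxicity.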

[20] = read-out: Transforming growth factor beta 1 (TGFb1), TGFB1 (gene 7040); assay: BSK_BE3C_TGFb1: BioMAP Diversity Plus: BE3C Assay for Transforming growth factor beta 1 (TGFb1) Biomarker Activity (AID 2283036); conditions: primary human bronchial epithelial cells; actives raise or lower the signal
In short: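 ELISA readout of TGF-b1 from human lung bronchial epithelial primary cells, taken 24 h post-treatment. Gain or loss of signal fitted relative to DMSO baseline, with parallel SRB staining for overt cytotoxicity.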

Measured: AC50

O=C(O)C1(c2ccc3c(c2)OC[C@H](Cc2ccc(-c4ccccc4)cc2)[C@H]3O)CCCC1
active: [1] 31.7 µM | [3] 27.1 µM | [4] 20 µM | [5] 26.2 µM | [10] 5.91 µM | [11] 19.9 µM | [12] 12.4 µM | [13] 13.8 µM | [14] 14.1 µM | [16] 4.2 µM | [18] 25 µM
inactive: [2] | [6] | [7] | [8] | [9] | [15] | [17]

O=C1C=CC(=O)c2ccccc21
inactive: [6]
active: [1] 5.57 µM | [2] 4.06 µM | [3] 1.62 µM | [4] 2.55 µM | [5] 3.8 µM | [7] 1.99 µM | [8] 5.18 µM | [19] 3.32 µM | [9] 1.95 µM | [10] 2.01 µM | [11] 6.51 µM | [12] 3.25 µM | [13] 4.36 µM | [14] 4.59 µM | [15] 9.25 µM | [16] 3.27 µM | [17] 20 µM | [18] 2.45 µM

OC(Cc1ccccc1Cl)(Cn1[nH]cnc1=S)C1(Cl)CC1 (centres undefined)
inactive: [1] | [2] | [5] | [6] | [15] | [17]
active: [3] 20 µM | [4] 27.8 µM | [7] 20 µM | [8] 20 µM | [9] 20 µM | [10] 15.8 µM | [11] 31.1 µM | [20] 8.86 µM | [12] 6.3 µM | [13] 20 µM | [14] 12.6 µM | [16] 20 µM | [18] 26.7 µM

COCC(=O)N(c1c(C)cccc1C)[C@H](C)C(=O)OC
not listed: [6] | [20]
inactive: all other assays above

CC(C)(C)c1ccccc1O
inactive: all assays above

O=C(CCl)NCO
not listed: [20]
inactive: all other assays above

OC(Cc1ccccc1Cl)(Cn1cncn1)C1(Cl)CC1 (centres undefined)
not listed: [19] | [20]
inactive: all other assays above

C=CC(Cl)CCl (centres undefined)
not listed: [20]
inactive: all other assays above

Oc1cccc(-c2ccccc2)c1
active: [2] 38.9 µM | [4] 20 µM | [9] 36.9 µM
not listed: [3] | [19] | [20]
inactive: all other assays above

O=S(=O)(C(Cl)(Cl)Cl)C(Cl)(Cl)Cl
active: [1] 7.31 µM | [2] 4.25 µM | [4] 0.932 µM | [5] 4.45 µM | [6] 10.1 µM | [7] 1.45 µM | [8] 0.327 µM | [9] 1.43 µM | [10] 2.86 µM | [11] 7.75 µM | [12] 3.87 µM | [13] 5.31 µM | [14] 7.21 µM | [15] 1.61 µM | [16] 4.81 µM | [17] 1.69 µM | [18] 1.31 µM

CCN(CC)C(=O)C(Cl)=C(C)OP(=O)(OC)OC
not listed: [3] | [20]
inactive: all other assays above

CCOP(=S)(OCC)OP(=S)(OCC)OCC
active: [2] 37.5 µM | [4] 20 µM | [7] 32.3 µM | [9] 33 µM
not listed: [3] | [19] | [20]
inactive: all other assays above
